A selection: hits, their analogues and other compounds. The true share with any hit is near 2.4%.
ClpP mod: qHTS Assay for Activators of ClpP. 1.9% of 340,000 active. ATP-dependent Clp protease proteolytic subunit (Bacillus subtilis (strain 168)), P80244. purified B. subtilis ClpP, FRET peptide cleavage, 20 min. Potency, µM (series often up to 57.5 µM), inactives show at the highest dose activity change, negative = active; active = well fitted falling curve with a large enough effect; inconclusive = small, poorly fitted or top-dose-only effect; inactive = no such curve, though single readings can be large or run the other way; note: the source files actives as falling curves though it sought activators and does not explain the sign; nearly all actives have a fitted effect of over 65% in size
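Buffer: 100 mM Tris/HCl pH8, 100 mM KCl, 0.05% low protease BSA, 2.5% glycerol, 0.01% Tween-20. ClpP 10 microg/mL final; 20 min RT; delta FRET normalized to ADEP and DMSO controls.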
TSG101-PTAP inh: blocks PTAP/TSG101 interaction to inhibit HIV-1 budding. Q99816. AID 493005. Fluorescence polarization, FITC-PTAP peptide / Tsg101 binding. 340,000 tested, under 10 active. Potency, µM (highest dose often 115 µM), for inactives: at the top dose activity change, negative = inhibition, most hits filed as inhibitors; active = well fitted inhibition curve with a large enough effect in the main read-out, with a control signal flat, not every such curve was filed as active; inconclusive = small, poorly fitted or top-dose-only effect, or effect the other way, or a change in a side signal; inactive = no such curve, though single readings can be large or run the other way; note: % of control where 0% means no effect
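Steps: Tsg101 binding domain dispensed (10 uM final), compounds pinned in DMSO, FITC-labeled PTAP-motif peptide added (50 nM final); after 20 min binding at room temperature, polarization measured.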
Rango-impB inh: inhibitors of Rango-importin beta complex formation; Rango CFP/YFP FRET sensor + importin beta, 45 min; Potency, µM (top dose mostly 92.2 µM), for the others: at the highest dose inhibition of complex formation; 0.031% of 340,000 active; AID 540263;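 note: 0% = DMSO wells and 100% = buffer wells lacking importin beta; nearly all actives have a fitted effect of over 15% in size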
Target sequence (Q14974 whole entry, looked up): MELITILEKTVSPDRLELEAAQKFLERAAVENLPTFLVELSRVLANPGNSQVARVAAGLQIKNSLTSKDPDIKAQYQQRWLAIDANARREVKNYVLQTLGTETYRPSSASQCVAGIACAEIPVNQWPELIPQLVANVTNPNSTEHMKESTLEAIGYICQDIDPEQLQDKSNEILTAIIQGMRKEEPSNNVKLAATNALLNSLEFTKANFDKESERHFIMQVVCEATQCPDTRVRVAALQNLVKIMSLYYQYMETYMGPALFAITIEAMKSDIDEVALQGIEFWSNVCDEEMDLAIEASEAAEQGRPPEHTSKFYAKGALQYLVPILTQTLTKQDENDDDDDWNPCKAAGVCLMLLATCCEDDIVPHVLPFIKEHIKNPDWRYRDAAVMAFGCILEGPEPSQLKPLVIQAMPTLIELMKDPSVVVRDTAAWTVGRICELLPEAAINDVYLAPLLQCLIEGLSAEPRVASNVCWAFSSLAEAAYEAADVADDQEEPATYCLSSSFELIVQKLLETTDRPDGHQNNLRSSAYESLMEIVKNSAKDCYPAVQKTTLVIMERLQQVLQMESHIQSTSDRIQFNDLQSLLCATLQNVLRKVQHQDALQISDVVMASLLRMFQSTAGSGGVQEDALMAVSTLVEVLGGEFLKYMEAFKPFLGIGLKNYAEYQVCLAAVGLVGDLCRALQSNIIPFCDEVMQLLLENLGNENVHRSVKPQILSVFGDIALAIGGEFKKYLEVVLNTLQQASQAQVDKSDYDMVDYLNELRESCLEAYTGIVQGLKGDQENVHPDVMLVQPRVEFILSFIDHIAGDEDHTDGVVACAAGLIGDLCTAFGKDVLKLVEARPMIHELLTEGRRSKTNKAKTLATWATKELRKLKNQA
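FRET biosensor (snurportin 1 IBB flanked by EYFP and cerulean), 50 nM, with compound 5 min, then 0.125 microM importin beta in PBS, 1 mM DTT, 0.02% Tween-20, 0.1% BSA. CFP/YFP ratio read after 45 min at room temperature; pre-read flags interference.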
ALOX12 inh: ALOX12 (human) lipoxygenase inhibition. purified 12hLO, xylenol orange hydroperoxide absorbance. 1.1% of 580,000 active. P18054. AID 1671190. Potency, µM (titrated, usually from 108 µM), for the others: at the highest dose activity change, negative = inhibition, usual class: inhibitors; active = well fitted curve in the direction sought with a large enough effect; inconclusive = small, poorly fitted or top-dose-only effect, or another doubt; inactive = no such curve, though single readings can be large; an effect the other way counts as inactive or inconclusive; note: % is set by controls: 0 for no effect and ±100 for the full control effect
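Hydroperoxide product was detected by ferrous iron/xylenol orange as the 573 to 405 nm absorbance ratio. Arachidonic acid at 40 uM (final) was turned over for 30 min at room temperature by 150 nM human 12hLO, pH 7.0 Hepes buffer, after 15 min compound preincubation.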
Rango release inh: prevents RanGTP from dissociating the Rango-importin beta complex; O95149+P62826; Potency, µM (highest dose often 46.1 µM), inactives show at the top dose activity change, negative = inhibition; 0.071% of 340,000 active; Biochemical FRET Rango-importin beta, RanGTP-induced dissociation; note: % of control where 0% means no effect; nearly all actives have a fitted effect of over 45% in size
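Quantitative HTS using a FRET biosensor: 0.1 uM Rango, 0.25 uM importin beta, 0.6 uM Ran, 2 mM GTP, 0.2 uM RCC1 final, PBS with DTT, Tween-20 and BSA. Post-read taken 45 min after Ran addition.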
TDP1 block: inhibitors of human tyrosyl-DNA phosphodiesterase TDP1; Q9NUW8; recombinant TDP1, AlphaScreen DNA substrate cleavage; Potency, µM (titrated, usually from 130 µM), for the others: top-dose activity change, negative = inhibition, usual class: inhibitors; 0.28% of 350,000 active; active = well fitted curve in the direction sought with a large enough effect; inconclusive = small, poorly fitted or top-dose-only effect, or another doubt; inactive = no such curve, though single readings can be large; an effect the other way counts as inactive or inconclusive; note: % is set by controls: 0 for no effect and ±100 for the full control effect; nearly all actives have a fitted effect of over 40% in size
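AlphaScreen read-out: signal falls as enzyme removes the 3' tyrosine-FITC from a 5'-biotinylated DNA oligo (15 nM, 5 min, RT). Enzyme was E. coli-made recombinant Tdp1 at 1 nM, exposed to compound for 15 min beforehand; beads 10 ug/ml, 10 min.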
The depositor's hits bear a star; [ ] = dose if it differs, or a comment. Unless noted, calls come from the whole dose curve. Potency is the fitted concentration of half-maximal effect.

Screening C=CCOc1c(Br)cc(/C=C2/C(=O)ON=C2C)cc1OC returned TSG101-PTAP inh 0%, Rango-impB inh 0%, ALOX12 inh 16µM* and Rango release inh 11%.
For CCOc1cc(=O)n2c(c1C(=O)Nc1ccccc1C(=O)OC)CCCC2 the results were ALOX12 inh 33%.
For CCS(=O)(=O)NCC1(COc2ccccc2)C[C@@H](O)[C@@H](O)C1 (stereo partly drawn) the results were ALOX12 inh 56µM*.
CSc1nnc(-c2cc(-c3ccc(C)cc3)nc3ccccc23)o1 was read as ClpP mod 35µM*, TSG101-PTAP inh -10%, Rango-impB inh 2%, ALOX12 inh -21%, Rango release inh 0% and TDP1 block 1%.
Screening CC(=O)NC1(C)CCN(Cc2cnc(-c3ccccc3OCc3ccccc3)s2)CC1 returned ALOX12 inh 8.9µM*.
`C/C(=N\Nc1ccccc1)c1cccc([N+](=O)[O-])c1` gave ALOX12 inh 6.3µM*.
`CCC(CC)C(CNC(=O)NCc1cccc(C)n1)N1CCOCC1` (stereo not drawn) gave ALOX12 inh -34%.
For O=C(NCCCOc1cccc(CN2CCCCC2)c1)c1ccc(Cl)c(Cl)c1 the results were ClpP mod 16µM*, TSG101-PTAP inh -1%, Rango-impB inh -2%, ALOX12 inh -26%, Rango release inh 5% and TDP1 block -5%.
For Cn1c(SCC(=O)Nc2nncs2)nnc1C1CC1 the results were ClpP mod 3%, TSG101-PTAP inh -1%, Rango-impB inh -1%, ALOX12 inh 121%, Rango release inh 4% and TDP1 block 8.9µM*.
`C[n+]1cn(CC(O)COCc2ccccc2)c2ccccc21` (stereo not drawn) gave ClpP mod -1%, TSG101-PTAP inh -3%, Rango-impB inh 1%, ALOX12 inh 40µM*, Rango release inh -2% and TDP1 block 4%.
Screening COc1ccc(-c2nc(S(=O)(=O)c3ccccc3)c(N3CCC(C)CC3)o2)cc1 returned ClpP mod -10%, ALOX12 inh -13% and TDP1 block 2%.
`CC1=CC(c2ccccc2)n2nc(NS(=O)(=O)c3ccc(C)cc3)nc2N1` (stereo not drawn) gave ClpP mod inconclusive, TSG101-PTAP inh -14%, Rango-impB inh inconclusive, ALOX12 inh 5%, Rango release inh inconclusive and TDP1 block -1%.
`O=C(NCc1ccncc1)c1ccc(-c2ccc(F)c(F)c2)c2ccoc12` gave ClpP mod 4% and ALOX12 inh -9%.
For COc1ccc2[nH]c(=O)c(CN(CCN(C)C)C(=O)NCc3ccccc3)cc2c1 the results were ClpP mod 25µM*, TSG101-PTAP inh 0%, Rango-impB inh -2%, Rango release inh 3% and TDP1 block 2%.
`COc1ccc2c(c1)C1NC(=S)N[C@@](C)(O2)C1C(=O)Nc1ccccc1` (stereo partly drawn) gave ClpP mod -1%, TSG101-PTAP inh -4%, Rango-impB inh 3%, ALOX12 inh inconclusive, Rango release inh 16% and TDP1 block 4%.
`CC(CN1CCN(C/C=C/c2ccccc2)CC1)c1ccccc1` (stereo not drawn) gave ClpP mod 0%, TSG101-PTAP inh -4%, Rango-impB inh -1%, ALOX12 inh 0.79µM* and Rango release inh 1%.
Cc1ccccc1NC(=O)c1c(Cl)nc(C)c(Cl)c1C was read as ClpP mod 2%, TSG101-PTAP inh -9%, Rango-impB inh -3%, ALOX12 inh -4%, Rango release inh 20% and TDP1 block 5%.
For COCC1CN(C(=O)C2CC=CC2)CC12CCNCC2 (stereo not drawn) the results were ALOX12 inh 21%.
For CCC1(C)Cc2c(sc3nnn(CC(=O)Nc4cccc(Cl)c4)c(=O)c23)CO1 (stereo not drawn) the results were ALOX12 inh -3%.
`Cc1occc1-c1nnc(SC(C(=O)NCc2ccccc2)C(C)C)o1` (stereo not drawn) gave ALOX12 inh 6%.
`CN(C)CC1CCC/C(=C/c2ccc(Cl)cc2)C1=O` (stereo not drawn) gave ClpP mod 2%, TSG101-PTAP inh 0%, Rango-impB inh -1%, ALOX12 inh 35µM* and Rango release inh -10%.
Screening CCn1c(/C=N/n2cnnc2)nc2ccccc21 returned ClpP mod 28µM*, TSG101-PTAP inh 6%, Rango-impB inh -1%, ALOX12 inh 13%, Rango release inh 36% and TDP1 block 6%.
Screening COc1ccc(-c2nc3ccccc3nc2-c2ccccc2)cc1 returned TSG101-PTAP inh -6%, Rango-impB inh 3%, ALOX12 inh -22% and Rango release inh -10%.
CC1(C)Cc2c(C#N)c(NCCN3CCOCC3)nc(-c3ccco3)c2CO1 was read as ClpP mod 32µM*, TSG101-PTAP inh -1%, Rango-impB inh 0%, ALOX12 inh 0%, Rango release inh 16% and TDP1 block 4%.
CC(C)(O)c1cc(CC2(NCC3CCCCC3)COC2)no1 was read as ALOX12 inh 48%[176 µM].
CCC(=O)NC(=S)Nc1ccccc1C(F)(F)F was read as ClpP mod 32µM*, TSG101-PTAP inh -4%, Rango-impB inh -4%, ALOX12 inh -9% and Rango release inh -3%.
`CCOC(=O)c1cc(-c2ccc(OC)cc2)nc2ccc(Br)cc12` gave ALOX12 inh -10%.
Screening COc1ccc(-c2ccc(-c3noc(-c4ccccc4)n3)c(OC)n2)cc1 returned ClpP mod 84%, TSG101-PTAP inh 3%, Rango-impB inh inconclusive, ALOX12 inh 12%, Rango release inh 2.1µM* and TDP1 block -1%.
Screening N#CC1=C2SCN(Cc3ccccc3)CN2C(=O)CC1c1ccccc1F (stereo not drawn) returned ClpP mod -14%, TSG101-PTAP inh 0%, Rango-impB inh 3%, Rango release inh 9% and TDP1 block 4%.
